Measured values published in PubChem BioAssay AID1159580 (chemical genetic matrix, 2015).
Values joined by “and” are separate entries in the source; they are usually repeats but may differ in a detail not shown here. Equal entries are not always repeated. The whole screen tested about 5,500 compounds, of which about 2,000 (36%) were called active. Roughly 18% stayed inconclusive and do not appear here. Rule as the data show it: active = normalized growth mostly below about 0.91 (no sharp cut-off); inconclusive = no clear call, values can overlap the other calls; inactive = mostly above about 0.92. The list shows a part of the results.

Test: chemical genetic growth profiling, strain panel (AID 1159580);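 also: tested at 20 µM; growth read once vehicle control cultures reached saturation at 30 °C; 1 = growth at the plate median or of vehicle wells; lower values mean less growth of the strain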
Conditions: S. cerevisiae deletion strains, growth OD

Measured: normalized growth

C[C@H]1O[C@@H](O[C@H]2[C@@H](O)C[C@H](O[C@H]3[C@@H](O)C[C@H](O[C@H]4CC[C@]5(C)C6C[C@@H](O)[C@]7(C)[C@@H](C8=CC(=O)OC8)CC[C@]7(O)C6CC[C@@H]5C4)O[C@@H]3C)O[C@@H]2C)C[C@H](O)[C@@H]1O (stereo partly drawn)
inactive: locus YAL013W, strain DEP1, hits give low values 0.992 | locus YAL021C, strain ccr4, hits give low values 0.982 | locus YAL026C, strain drs2, hits give low values 1.01 | locus YAL030W, strain snc1, hits give low values 0.991 | locus YBL061C, strain skt5, hits give low values 0.99 | locus YBR009C, strain hhf1, hits give low values 1.08 | locus YBR021W, strain FUR4, hits give low values 1.01 | locus YBR023C, strain chs3, hits give low values 0.994 | locus YBR171W, strain sec66, hits give low values 0.984 | locus YBR229C, strain ROT2, hits give low values 1 | locus YBR231C, strain swc5, hits give low values 0.989 | locus YBR279W, strain paf1, hits give low values 0.996 | locus YCL011C, strain gbp2, hits give low values 0.967 | locus YCL016C, strain dcc1, hits give low values 0.992 | locus YCL029C, strain bik1, hits give low values 0.977 | locus YCL061C, strain MRC1, hits give low values 1.01 | locus YCL069W, strain vba3, hits give low values 0.991 | locus YCR088W, strain abp1, hits give low values 0.997 | locus YDL005C, strain med2, hits give low values 0.98 | locus YDL035C, strain GPR1, hits give low values 0.987 | locus YDL040C, strain nat1, hits give low values 0.999 | locus YDL074C, strain BRE1, hits give low values 0.982 | locus YDL101C, strain DUN1, hits give low values 1.01 | locus YDL134C, strain PPH21, hits give low values 1.03 | locus YDL185W, strain tfp1, hits give low values 0.955 | locus YDL192W, strain arf1, hits give low values 0.983 | locus YDR001C, strain nth1, hits give low values 0.982 | locus YDR069C, strain doa4, hits give low values 0.996 | locus YDR101C, strain arx1, hits give low values 0.982 | locus YDR137W, strain rgp1, hits give low values 0.978 | locus YDR150W, strain NUM1, hits give low values 0.991 | locus YDR159W, strain sac3, hits give low values 1.02 | locus YDR162C, strain NBP2, hits give low values 1.03 | locus YDR195W, strain ref2 0.987 | locus YDR297W, strain sur2, hits give low values 0.987 | locus YDR318W, strain mcm21, hits give low values 1 | locus YDR334W, strain swr1, hits give low values 0.957 | locus YDR335W, strain msn5, hits give low values 0.98 | locus YDR388W, hits give low values 0.984 | locus YDR392W, strain spt3, hits give low values 0.975 | locus YDR502C, strain sam2, hits give low values 1.01 | locus YEL003W, strain gim4, hits give low values 0.997 | locus YEL037C, strain rad23, hits give low values 1 | locus YEL061C, strain CIN8 (second series), hits give low values 0.992 | locus YEL061C, strain CIN8, hits give low values 1 | locus YER015W, strain faa2, hits give low values 1.01 | locus YER016W, strain bim1, hits give low values 0.987 | locus YER110C, hits give low values 0.961 | locus YER111C, strain swi4, hits give low values 1.01 | locus YER155C, strain BEM2 (second series), hits give low values 1.04 | locus YER155C, strain BEM2, hits give low values 0.986 | locus YER167W, strain BCK2, hits give low values 0.992 | locus YFR010W, strain ubp6, hits give low values 1 | locus YGL078C, strain dbp3, hits give low values 1 | locus YGL086W, strain mad1, hits give low values 0.969 | locus YGL167C, strain pmr1, hits give low values 0.998 | locus YGL173C, strain kem1, hits give low values 0.981 | locus YGL227W, strain vid30, hits give low values 0.99 | locus YGL240W, strain doc1, hits give low values 0.973 | locus YGL248W, strain PDE1, hits give low values 1.02 | locus YGL253W, strain hxk2, hits give low values 0.957 | locus YGR135W, strain pre9, hits give low values 1.01 | locus YGR252W, strain gcn5, hits give low values 1.09 | locus YHR013C, strain ard1, hits give low values 0.977 | locus YHR027C, strain rpn1, hits give low values 0.976 | locus YHR030C, strain SLT2, hits give low values 0.983 and 1.05 | locus YHR079C, strain IRE1 (second series), hits give low values 0.982 | locus YHR079C, strain IRE1, hits give low values 1.06 | locus YHR094C, strain hxt1, hits give low values 0.973 | locus YHR129C, strain ARP1, hits give low values 0.993 | locus YHR142W, strain chs7, hits give low values 0.964 | locus YHR200W, strain rpn10, hits give low values 0.97 | locus YIL066C, strain RNR3, hits give low values 1 | locus YIL073C, strain SPO22, hits give low values 0.937 | locus YIL125W, strain kgd1, hits give low values 0.941 | locus YIR030C, strain dcg1, hits give low values 0.99 | locus YJL092W, strain hpr5, hits give low values 0.996 | locus YJL095W, strain BCK1 (second series), hits give low values 0.976 | locus YJL095W, strain BCK1, hits give low values 1.02 and 1.06 | locus YJL115W, strain asf1, hits give low values 0.984 | locus YJL129C, strain trk1, hits give low values 0.979 | locus YJL134W, strain LCB3, hits give low values 0.985 | locus YJL154C, strain vps35, hits give low values 0.977 | locus YJL164C, strain tpk1, hits give low values 1.02 | locus YJL166W, strain qcr8, hits give low values 0.939 | locus YJL168C, strain set2, hits give low values 0.998 | locus YJL187C, strain SWE1 (second series), hits give low values 1.02 | locus YJL187C, strain SWE1, hits give low values 0.993
